Experimental findings from PubChem BioAssay AID1220 (Sanford-Burnham Center for Chemical Genomics, 2008) are described below.

In all, about 190,000 compounds went through this assay and about 1,300 (0.68%) were called active. For the sample, actives were picked, then their nearest neighbours and some compounds at random. Unmarked numbers belong to inactive results. No stated cut-off is given here; in the data, active means inhibition above about 50%; inactive means the rest.

In the test the target is Mannose-6-phosphate isomerase (Homo sapiens) (UniProt P34949). The test is described as follows: human PMI inhibitors, high substrate, primary screen, biochemical, fluorescence intensity, high mannose 6-phosphate (AID 1220). The following applies: recombinant PMI enzyme, coupled fluorescence intensity; at 20 µM; hits give high values.
Sequence of Mannose-6-phosphate isomerase (Homo sapiens) (P34949 whole entry, looked up): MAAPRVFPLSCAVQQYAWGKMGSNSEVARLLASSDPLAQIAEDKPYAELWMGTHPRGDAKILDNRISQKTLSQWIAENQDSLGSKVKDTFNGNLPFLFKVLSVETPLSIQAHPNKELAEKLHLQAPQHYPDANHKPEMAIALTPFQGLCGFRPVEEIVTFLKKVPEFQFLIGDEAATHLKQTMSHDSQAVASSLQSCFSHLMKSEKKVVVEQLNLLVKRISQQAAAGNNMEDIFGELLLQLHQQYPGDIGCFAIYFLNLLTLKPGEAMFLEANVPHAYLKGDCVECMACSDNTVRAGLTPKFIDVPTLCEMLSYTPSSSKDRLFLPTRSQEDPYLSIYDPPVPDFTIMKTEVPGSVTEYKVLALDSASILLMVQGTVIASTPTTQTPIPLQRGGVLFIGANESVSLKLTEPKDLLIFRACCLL
One may read the inhibition as the drop in the measured response relative to a control, in per cent. Regarding `O=C(O)/C(=C\c1ccc(Br)cc1)c1ccc(S(=O)(=O)N2CCCCC2)s1`, the inhibition was 3.7%.

On to `CCCCCCC(=O)N=Nc1c(O)[nH]c2ccc([N+](=O)[O-])cc12`, for which the inhibition is 1.3%.

For `CCOC(=O)c1ccc(CC(=O)c2ccc(O)cc2O)o1`, the inhibition was -31.2%.

As to `CCNC(=O)Nc1ccccc1C(=O)OC`, the inhibition was -5.5%.

On to `COC(=O)c1cc(C(=O)OC)cc(-n2c(C)cc(C(=O)COC(=O)CNS(=O)(=O)c3ccc(C)cc3)c2C)c1`, for which the inhibition is 6.4%.

`O=C(Oc1cccc(O)c1)C1CCCCC1`: the inhibition is 13%.

`O=C(NCCN1CCOCC1)c1ccc2ccccc2c1`: the inhibition was -3.6%.

As for `Cc1nn(Cc2ccccc2Cl)c(C)c1NC(=O)CCCn1nc([N+](=O)[O-])c(Cl)c1C`, the inhibition is 0.3%.

In the case of `CCC(=O)NC(c1cccs1)c1ccc2cccnc2c1O` (stereo unspecified), the inhibition was 49.8%.

In the case of `COCCN1CCCC(CNCc2cn(C)nc2-c2ccc(Oc3ccccc3)cc2)C1` (stereo unspecified), the inhibition is 10.6%.

As for `Cc1onc(-c2c(F)cccc2Cl)c1C(=O)N1CCCc2ccccc21`, the inhibition was 4.2%.

Regarding `C/C(=N\NC(=O)Cn1c(-c2ccccn2)nc2ccccc21)c1cccc(O)c1`, the inhibition was -16.2%.

Take `c1ccc(-c2csc3ncnc(NCCCN4CCOCC4)c23)cc1`: the inhibition was -16.3%.

Turning to `CC1(C)CC2CC(C)(CN2C(=O)COc2cccc3ccccc23)C1` (stereo unspecified), the inhibition was 2.7%.

Turning to `COc1cc(CN2CCN(Cc3ccc(C)cc3)CC2)c([N+](=O)[O-])cc1OC`, the inhibition is 61.5% (active).

For `COc1cc(CN2CCC(C(=O)N3CCN(c4ccccc4F)CC3)CC2)cc(OC)c1OC`, the inhibition was 9.1%.

Regarding `CCOC(=O)c1c(-c2ccccc2)csc1NC(=S)N(CC)CC`, the inhibition is 14.7%.

As for `O=C(c1cccc2cccc(O)c12)N1CCCCC1`, the inhibition was 63.7% (active).

In the case of `Fc1ccccc1-c1nc2ccccc2[nH]1`, the inhibition was -1.9%.

In the case of `CCOc1cc(N2CCOCC2)c(OCC)cc1NC(=O)CN1CCCC(C)C1` (stereo unspecified), the inhibition was 30.5%.

Consider `CSCCC(NC(=O)c1ccco1)C(=O)OCc1cc([N+](=O)[O-])cc2c1OCOC2` (stereo unspecified), for which the inhibition was 5.4%.

As for `Cc1ccc(C(=O)CSc2n[nH]c(C)n2)cc1`, the inhibition was -0.9%.

For `CCc1ccc(NC(=O)CO/N=C(\C)c2cc3ccccc3o2)cc1`, the inhibition is 45%.

With `CCOc1cc(N2CCOCC2)c(OCC)cc1NC(=O)CSc1nccc(C)n1`, the inhibition was 19.5%.

For the molecule `O=C(c1noc2c1CCCC2)N1CCN(c2ccccc2)CC1`, the inhibition is 3.6%.

On to `COc1ccc(NC(=S)Nc2ccccc2SC)c(OC)c1`, for which the inhibition is 20.7%.

Regarding `N#Cc1c2c(c(NCc3cccnc3)n3c1nc1ccccc13)CCC2`, the inhibition is 11.3%.

As to `CC(C)OCCCNC(=S)NNC(=O)C(c1ccccc1)c1ccccc1`, the inhibition was -14.8%.

For the molecule `CCOC(=O)c1c(-c2cccc([N+](=O)[O-])c2)csc1N`, the inhibition is 50.3% (active).

Take `COc1ccc([N+](=O)[O-])cc1COc1ccc2c(-c3ccccc3)cc(=O)oc2c1`: the inhibition was -4.2%.

Regarding `COc1ccc(CNC(=O)c2c(N)n(CCCN3CCOCC3)c3nc4ccccc4nc23)cc1`, the inhibition was 20.1%.

For the molecule `CCn1c(SCC(=O)N/N=C/C=C\c2ccccc2[N+](=O)[O-])nc2ccccc21`, the inhibition is 6.4%.

For the molecule `Cc1occc1-c1nnc(SCC(=O)N2CCOCC2)n1CC(C)C`, the inhibition was 6.1%.

Turning to `CCCc1cc(=O)[nH]c(SCC(=O)N(C)Cc2ccccc2)n1`, the inhibition was 10.9%.

Take `Cc1ccc(NCC(=O)N/N=C/c2cccc(Oc3ccccc3)c2)cc1`: the inhibition was 10.5%.

Regarding `CN(C)c1ccc(C(=S)N2CCN(C(=S)Nc3ccc(Cl)cc3)CC2)cc1`, the inhibition is -7.1%.

For the molecule `CC(C)CC(=O)NC(=S)Nc1ccccn1`, the inhibition was -9.5%.

On to `COc1ccc2nc(SC)c(C#N)cc2c1`, for which the inhibition is 52.1% (active).

As for `O=C(COC(=O)/C=C/c1cccc([N+](=O)[O-])c1)NCCCN1CCCC1=O`, the inhibition is -2.9%.

Consider `CCOc1ccc(NC(=O)CN2CCN(CC(=O)Nc3ccc4c(c3)OCCO4)CC2)cc1`, for which the inhibition was -12.8%.

Turning to `O=C1c2ccccc2C(=O)c2cc(S(=O)(=O)Nc3ccccc3)ccc21`, the inhibition was 60.3% (active).

With `O=C(CSc1ccc2nnc(-c3ccccc3)n2n1)NCc1ccc2c(c1)OCO2`, the inhibition was 2.7%.

Take `Cc1nc2ccc(Nc3nc4cc(S(=O)(=O)N5CCOCC5)ccc4o3)cc2s1`: the inhibition was 61.9% (active).

On to `Cc1ccc(OCC(=O)c2cc(C)n(C)c2C)c([N+](=O)[O-])n1`, for which the inhibition was 42.3%.

Consider `CN(C)C=C1C(=O)c2ccccc2C1=O`, for which the inhibition was 0.8%.

For `CCCC(=O)Nc1nc2ccc(OC)cc2s1`, the inhibition was 7.2%.

Regarding `CCOC(=O)c1cc(CC)sc1NC(=O)CC1Sc2ccc(C(F)(F)F)cc2NC1=O` (stereo unspecified), the inhibition was -5.2%.

As for `COc1ccc(N2CSC3=C(C#N)C(c4ccc(OC)c(OC)c4)CC(=O)N3C2)c(OC)c1` (stereo unspecified), the inhibition is -8.6%.

For `CCc1nnc(N/N=C/c2ccc(-c3ccc([N+](=O)[O-])cc3)o2)n1N`, the inhibition is 41.3%.

For `Cc1ccc(-n2cc(CN3CCNC(=O)CC3)c(-c3cccc(C)c3)n2)cc1`, the inhibition was 12.5%.

Turning to `Nc1ccc(OCC(O)C[n+]2ccc(CCS(=O)(=O)[O-])cc2)cc1` (stereo unspecified), the inhibition was 53.8% (active).

Take `CCOC(=O)C1(Cc2ccc(OC)cc2)CCN(C(=O)CN2CCN(CC)CC2)CC1`: the inhibition was 12.7%.

`CCN(CC)S(=O)(=O)c1ccc(N2C(=O)Nc3ccccc3N2O)cc1`: the inhibition is -8.2%.

Turning to `COc1cc2c(cc1OC)-c1cc3ccc4c(c3c[n+]1CC2)OCO4`, the inhibition is 53.6% (active).

For `Oc1c(Cl)cc(Cl)cc1C=Nc1ccccc1N1CCCC1`, the inhibition was 33.7%.

Consider `CN1C(=O)C(Cl)(Cl)C(=O)c2ccccc21`, for which the inhibition is 68.4% (active).

For `CCN(CCO)C1CC(=O)N(c2ccccc2C)C1=O` (stereo unspecified), the inhibition was -11.3%.

Turning to `COC(=O)c1sccc1NC(=S)Nc1cc(OC)ccc1OC`, the inhibition is 41.2%.

For `Cc1cc(O)ccc1N/C=C1\CCCC1=O`, the inhibition was 54.1% (active).

For `CCNC(=S)N1CCN(C(c2ccccc2)c2ccccc2)CC1`, the inhibition is 18.7%.

As to `COc1ccccc1N=c1c2c([N+](=O)[O-])cc([N+](=O)[O-])cc2n(O)n1-c1ccccc1OC`, the inhibition was -1.7%.
